# Bioassay records deposited in PubChem by several laboratories.
# PABP FP inh = PABP-poly(A) binding inhibition. P11940. PABP-poly(A) RNA binding, fluorescence polarization. inhibition, % at 35 µM. hit rate 1% among 290,000. AID 2014;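 note: calls also rest on retests at 20 µM and on dose response follow-up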
# PABP1 MLLE inh = blocks PAM2 peptide binding to the PABP1 MLLE domain | GST-MLLE / FITC-PAM2 fluorescence polarization | inhibition, % at 20 µM | P11940 | hit rate 0.36% among 360,000 | AID 588489; in the data active = inhibition above about 35%, passing the limit was not always enough
# eIF4E-4G inh = eIF4E/eIF4G interaction inhibition in translation initiation. P63073+Q04637. TR-FRET eIF4E-eIF4GI(517-606) binding, 2 h. inhibition, % at 21.7 µM. hit rate 0.37% among 220,000. AID 782;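 active = inhibition above about 30%, limit read from the data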
# PERK inh = inhibitors of human PERK kinase | AID 1416 | Q9NZJ5 | hit rate 0.17% among 220,000 | inhibition, % at 5.6 µM | CHO PERK-DD fusion, SEAP luminescence translation reporter;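 active = inhibition above the mean inhibition of all tested compounds plus 3 SD, set separately per screening campaign, cut at about 2.9% in these data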;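 note: PERK kinase domain activated by AP20187 dimerizer at 100 nM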
# eIF4H FP inh = inhibitors of RNA binding by human eIF4H; Q15056; eIF4H fluorescence polarization binding assay; inhibition, % at 35 µM; hit rate 0.94% among 290,000;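 note: calls also rest on retests at 20 µM and on dose response follow-up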
# Hits are given with their value; - = inactive; ? = inconclusive; . = no result shown; + = active, no number; [ ] = another dose, or the depositor's remark. The list is not random: actives were taken first. Their share in the collection is about 1.6%. Unless noted, the rule behind the calls is not given here.
SMILES,PABP FP inh,PABP1 MLLE inh,eIF4E-4G inh,PERK inh,eIF4H FP inh
CC(C)c1ccccc1-n1c(SCC(=O)N2CCc3ccccc3C2)nc2ccccc2c1=O,120,-,-,-,-
COc1ccc(-c2cn(CCc3c[nH]c4ccccc34)nn2)cc1,-,-,.,.,-
C/C(=N\NC(=O)c1cccc(N/N=C(\C)c2ccco2)c1)c1ccco1,+,-,-,-,90
NS(=O)(=O)c1cccc(NC(=O)CSc2ccccn2)c1,76,-,-,-,-
CCOc1ccc2c(c1)-c1c(ssc1=S)C(C)(C)N2C(=O)CSC1=NCCS1,-,45.5,-,-,-
COc1cc(OC)c(-c2nn3c(-c4ccco4)nnc3s2)cc1OC,-,-,-,-,75
O=C(N/C(=C/c1ccco1)C(=O)N1CCCCCC1)c1ccccc1,-,-,.,.,-
Cc1ccc(C(=O)N/C(=C/c2ccco2)C(=O)N2CCCCC2)cc1,-,-,.,.,-
CN1C(=O)N(C)c2ccc(C=O)c3cccc1c23,-,58,-,-,?
COC(=O)COc1ccc(/C=N/NS(=O)(=O)c2ccccc2)cc1,-,-,.,.,-
COc1ccc(NC(=O)CCS(=O)(=O)c2ccc(Br)s2)cc1,-,-,.,.,91
CCOc1ccc(C2Nc3cccc4cccc(c34)N2)cc1OC,10.9,-,-,-,103.4
CC(=O)Nc1nonc1-c1ccccc1,-,-,-,3.2,-
COc1cc2c(C#N)c(N3CCN(C)CC3)nc(N)c2c(N)n1,120,-,-,-,105
CCOC(=O)c1sc(NC(=O)/C=C/c2ccccc2)nc1C,-,-,-,-,11
O=C(CSc1n[nH]c(=O)[nH]c1=O)N/N=C/c1ccccc1O,-,-,-,-,-
CCC1(c2ccc(Cl)cc2)NC(=S)N(c2ccc(C)c(C)c2)N1 (stereo not drawn),-,-,-,-,-
COc1ccc(CNC(=O)CSc2nnc3c(n2)[nH]c2ccccc23)cc1,-,-,.,.,-
O=C1NC(=O)C2(CCC(C3CCCCC3)CC2)N1 (stereo not drawn),.,-,.,.,.
S=C(NC1CCCCC1)NN1CCCCCC1,.,-,.,.,.
CC[n+]1c(C)n(-c2ccccc2)c2ccc(C(=O)OC)cc21,69.4,-,-,-,-
CCOC(=O)c1ccc(N2CSC3=C(C#N)C(c4ccc(OC)cc4OC)CC(=O)N3C2)cc1 (stereo not drawn),-,-,-,-,-
COc1cc(C=NO)nc(-c2ccccn2)c1,.,-,.,.,.
O=C(N/N=C/c1ccccc1O)C1(O)c2ccccc2-c2ccccc21,119,-,-,-,+
CN(C)S(=O)(=O)c1cccc(NC(=O)COC(=O)/C=C/c2ccco2)c1,-,-,-,-,-
SMILES,PABP FP inh,PABP1 MLLE inh,eIF4E-4G inh,PERK inh,eIF4H FP inh
COc1ccc(Cl)cc1NC(=O)CN1C(=O)C(=O)N(C2CCCC2)C1=O,.,-,.,.,.
CCOC(=O)C1=CN(Cc2ccco2)S(=O)(=O)NC1c1ccc(Br)cc1F (stereo not drawn),.,-,.,.,.
CN1CCc2c(C#N)c(N3CCCCC3)nc(NCc3ccccc3)c2C1,53.2,-,.,-,73.6
Cn1c(SCC(=O)Nc2nncs2)nnc1C1CC1,80,-,.,.,90
COc1cc([N+](=O)[O-])ccc1-c1ccc(/C=N/NC(=O)OC(C)(C)C)o1,-,-,-,-,-
c1ccc(CN2CCC(=NNc3nc4ccccc4[nH]3)CC2)cc1,-,-,-,-,-
CCCNC(=O)C1(C)CCN(C(=O)c2ccc(OC)cc2OC)C1 (stereo not drawn),.,-,.,.,.
Cc1ccc(C2CC(=O)N3CN(c4ccc(Br)cc4)CSC3=C2C#N)o1 (stereo not drawn),91.6,-,-,-,41.2
NC(=O)C1(Nc2ccc(C(=O)O)cc2)CCCC1,.,-,.,.,.
O=C(NCCCN1CCCC1=O)c1cccc(S(=O)(=O)N2CCN(c3ccc(F)cc3)CC2)c1,-,-,.,.,-
Cc1c(Br)c(C(N)=O)nn1C,-,-,-,-,-
O=C(COC(=O)c1cc(S(=O)(=O)N2CCc3ccccc3C2)ccc1Cl)NCc1ccco1,-,-,-,-,-
Cc1ccc(S(=O)(=O)N2CCC(C(=O)NNC(=O)c3ccccc3)CC2)cc1,+,-,-,-,56
COc1cc(/C=c2\sc3nc(=O)c(-c4ccccc4)nn3c2=O)ccc1OCCC(C)C,-,-,-,-,-
Cc1nc2nc(C)c(NS(=O)(=O)c3ccc(CC(C)C)cc3)c(=O)n2[nH]1,-,-,.,.,-
COc1ccccc1C(=O)Nc1ncc2c(n1)CC(c1ccco1)CC2=O (stereo not drawn),37.3,-,-,-,73.8
CCC1CCCCN1CCNS(=O)(=O)c1ccc2c(c1)oc(=O)n2C (stereo not drawn),-,-,-,-,-
CN(Cc1ccccc1)S(=O)(=O)c1ccc(Cl)c(C(=O)NCc2cccnc2)c1,.,-,.,.,.
COC(=O)CSc1ncnc2c1sc1nc3c(cc12)COC(C)(C)C3,-,-,-,-,+
CCCS(=O)(=O)NC(=O)C1(C)CCN(C(=O)c2ccc(C(F)(F)F)cc2)C1 (stereo not drawn),.,-,.,.,.
CS(=O)(=O)N1N=C(c2cccs2)CC1c1ccccc1O (stereo not drawn),34,-,-,-,59
Cc1ccc(S(=O)(=O)N(CC(=O)O)Cc2ccco2)cc1,21,-,-,-,71
COc1ccc([N+](=O)[O-])cc1NC(=O)CCS(=O)(=O)c1ccc(Br)cc1,-,-,.,.,96
O=C(C1=C[C@@H]2[C@H]3C(=O)N(c4ccccc4Cl)C(=O)[C@H]3[C@@H](C(=O)c3ccc(Cl)cc3)N2C=C1)c1ccccc1,-,.,-,-,52
CN(C)Cc1c(O)c(Cl)cc2c3c(c(=O)oc12)CCCC3,49.5,-,-,-,64.0
SMILES,PABP FP inh,PABP1 MLLE inh,eIF4E-4G inh,PERK inh,eIF4H FP inh
O=C(COC(=O)/C=C/c1ccco1)Nc1ncc(C(F)(F)F)cc1Cl,+,-,-,-,88
Cc1ccccc1NC(=S)NC(=O)c1cncc(Br)c1,-,-,-,-,-
O=C(OCc1ccccc1)N(CCF)c1cn(Cc2ccccc2)c(=O)n(Cc2ccccc2)c1=O,.,-,.,.,.
O=C(/C=C/c1ccco1)NC(=S)Nc1ccc(N2CCCC2)cc1,1.9,36,-,-,93
Cc1cc(O)ccc1NC(=S)NC(=O)c1cncc(Br)c1,-,44,.,.,-
COc1cc(OC)c(C2Nc3cccc4cccc(c34)N2)c(OC)c1,57.0,-,.,.,70.2
CCCc1n(CC(O)COCC2CC=CCC2)c2ccccc2[n+]1C (stereo not drawn),68,-,-,-,-
COc1cc(-c2cc(-c3ccc(O)cc3)nc(N)c2C#N)ccc1O,-,-,-,-,-
CCOc1ccccc1CNc1ccc(O)cc1,36,-,-,-,-
Nc1cccc(-c2c[nH]c3ncc(-c4cccnc4)cc23)c1,.,-,.,.,.
CC/C(=C/c1sc2ccc(C)cc2[n+]1CCCS(=O)(=O)[O-])SC,-,.,-,-,-
Cc1ccc(C(=O)N2CCn3c(C)ccc3C2C)cc1 (stereo not drawn),+,-,-,-,64.5
O=c1[nH]c(C(Cl)Cl)nc2sc3c(c12)CCN(Cc1ccccc1)C3,12,-,-,-,78
CNC(=O)Cn1ncc2c(C)n(Cc3ccc(C)cc3)c(C)c2c1=O,-,-,-,-,-
